Source: publication PMC7862700, “An all-to-all approach to the identification of sequence-specific readers for epigenetic DNA modifications on cytosine”

Tests used:
Experiment in all cases: DAPPL (digital affinity profiling via proximity ligation, sequencing); 10 mM Tris-HCl pH 7.5, 50 mM NaCl, 1 mM DTT, 4% glycerol, room temperature, 30 min; GST-TFs on glutathione beads, 16-mer random dsDNA library, 0.1% formaldehyde crosslink after washing; high values mean tight binding
FLI1 = target: T1, FLI1 (Homo sapiens, UniProt Q01543 1-452); conditions: protein: recombinant; tags: N-terminal GST; dsDNA, one strand shown
T1 sequence: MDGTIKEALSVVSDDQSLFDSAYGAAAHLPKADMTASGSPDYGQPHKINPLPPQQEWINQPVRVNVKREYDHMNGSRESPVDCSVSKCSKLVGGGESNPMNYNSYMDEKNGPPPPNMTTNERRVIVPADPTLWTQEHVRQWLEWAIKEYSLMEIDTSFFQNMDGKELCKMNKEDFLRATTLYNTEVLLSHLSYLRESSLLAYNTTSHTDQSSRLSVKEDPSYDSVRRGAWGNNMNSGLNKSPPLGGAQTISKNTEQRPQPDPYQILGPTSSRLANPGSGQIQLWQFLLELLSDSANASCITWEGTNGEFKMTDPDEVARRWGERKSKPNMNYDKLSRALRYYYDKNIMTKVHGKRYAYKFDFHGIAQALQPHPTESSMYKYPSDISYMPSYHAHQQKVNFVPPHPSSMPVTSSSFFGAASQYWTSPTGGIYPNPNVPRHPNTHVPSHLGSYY
Method in brief: (§1)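 A tag-only sample was pooled with DNA-barcoded human transcription factors that had been expressed in yeast as GST fusions and captured on glutathione beads. The pools were incubated for 30 min at room temperature with 200 nmole of a random double-stranded 16-mer DNA library in Tris/NaCl/DTT/glycerol buffer, then washed, crosslinked with 0.1% formaldehyde, proximity-ligated (BsaI/T4 ligase, 1 h, 37 °C), PCR-amplified and sequenced on an Illumina NextSeq500. Binding signal is each hexamer's read frequency for a factor divided by its frequency for the tag-only sample.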

ELK1 = target: T2, ELK1 (Homo sapiens, UniProt P19419 1-428); conditions: protein: recombinant; tags: N-terminal GST; dsDNA, one strand shown
T2 sequence: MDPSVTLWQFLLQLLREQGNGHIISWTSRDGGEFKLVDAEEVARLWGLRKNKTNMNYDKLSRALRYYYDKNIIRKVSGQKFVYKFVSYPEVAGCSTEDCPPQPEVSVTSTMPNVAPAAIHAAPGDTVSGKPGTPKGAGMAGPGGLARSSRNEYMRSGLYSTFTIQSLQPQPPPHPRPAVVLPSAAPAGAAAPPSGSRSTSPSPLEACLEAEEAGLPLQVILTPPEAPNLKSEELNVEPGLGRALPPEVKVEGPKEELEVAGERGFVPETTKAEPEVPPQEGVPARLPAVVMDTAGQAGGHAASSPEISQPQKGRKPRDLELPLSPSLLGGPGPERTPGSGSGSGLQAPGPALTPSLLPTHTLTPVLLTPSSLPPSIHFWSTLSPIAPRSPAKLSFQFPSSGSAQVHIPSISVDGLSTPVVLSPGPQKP
Method in brief: as §1

GABPA = target: T3, GABPA (Homo sapiens, UniProt Q06546 1-454); conditions: protein: recombinant; tags: N-terminal GST; dsDNA, one strand shown
T3 sequence: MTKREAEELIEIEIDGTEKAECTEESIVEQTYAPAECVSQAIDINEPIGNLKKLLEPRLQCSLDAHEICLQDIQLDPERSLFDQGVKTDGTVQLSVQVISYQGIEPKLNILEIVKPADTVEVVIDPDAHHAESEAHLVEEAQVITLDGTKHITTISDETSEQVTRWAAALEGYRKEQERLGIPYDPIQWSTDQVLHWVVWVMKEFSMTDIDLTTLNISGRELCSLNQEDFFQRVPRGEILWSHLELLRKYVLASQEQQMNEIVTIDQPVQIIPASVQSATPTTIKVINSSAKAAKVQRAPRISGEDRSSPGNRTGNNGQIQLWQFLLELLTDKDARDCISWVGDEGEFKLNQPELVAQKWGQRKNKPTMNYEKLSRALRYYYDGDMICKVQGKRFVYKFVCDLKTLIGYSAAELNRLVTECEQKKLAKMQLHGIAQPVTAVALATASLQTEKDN
Method in brief: as §1

ERG = target: T4, ERG (Homo sapiens, UniProt P11308 1-479); conditions: protein: recombinant; tags: N-terminal GST; dsDNA, one strand shown
T4 sequence: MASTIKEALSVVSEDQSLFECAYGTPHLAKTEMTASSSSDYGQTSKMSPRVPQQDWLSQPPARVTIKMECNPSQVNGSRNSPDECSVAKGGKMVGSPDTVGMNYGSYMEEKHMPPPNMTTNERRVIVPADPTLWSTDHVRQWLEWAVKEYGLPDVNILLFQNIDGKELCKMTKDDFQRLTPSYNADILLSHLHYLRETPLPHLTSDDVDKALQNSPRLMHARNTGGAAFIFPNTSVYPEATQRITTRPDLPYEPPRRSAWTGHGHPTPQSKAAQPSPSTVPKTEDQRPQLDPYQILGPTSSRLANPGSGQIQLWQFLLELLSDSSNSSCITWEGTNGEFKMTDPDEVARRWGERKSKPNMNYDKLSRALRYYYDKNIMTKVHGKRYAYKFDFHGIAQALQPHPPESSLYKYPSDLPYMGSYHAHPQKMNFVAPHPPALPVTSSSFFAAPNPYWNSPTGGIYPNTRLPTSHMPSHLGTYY
Method in brief: as §1

ELF1 = ELF1 (Homo sapiens, UniProt P32519 1-619); conditions: protein: recombinant; tags: N-terminal GST; dsDNA, one strand shown
Chain of ELF1 (P32519 whole entry): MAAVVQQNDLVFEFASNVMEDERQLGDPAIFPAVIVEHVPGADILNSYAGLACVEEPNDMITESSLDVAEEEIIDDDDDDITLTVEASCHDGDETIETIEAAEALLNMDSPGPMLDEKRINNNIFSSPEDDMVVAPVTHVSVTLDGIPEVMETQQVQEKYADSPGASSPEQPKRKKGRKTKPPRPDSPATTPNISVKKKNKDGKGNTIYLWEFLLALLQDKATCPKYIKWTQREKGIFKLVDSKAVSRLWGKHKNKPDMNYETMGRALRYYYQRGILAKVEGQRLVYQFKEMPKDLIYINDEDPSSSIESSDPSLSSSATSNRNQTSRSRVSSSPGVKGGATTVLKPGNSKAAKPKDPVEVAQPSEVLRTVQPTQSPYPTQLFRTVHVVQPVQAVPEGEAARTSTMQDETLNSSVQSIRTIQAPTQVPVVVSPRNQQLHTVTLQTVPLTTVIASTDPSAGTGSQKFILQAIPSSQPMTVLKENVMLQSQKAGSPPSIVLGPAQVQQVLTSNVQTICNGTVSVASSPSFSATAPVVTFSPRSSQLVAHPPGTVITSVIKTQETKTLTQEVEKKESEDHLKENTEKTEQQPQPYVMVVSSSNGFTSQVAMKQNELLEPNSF
Method in brief: as §1

EHF = target: T5, EHF (Homo sapiens, UniProt Q9NZC4 1-300); conditions: protein: recombinant; tags: N-terminal GST; dsDNA, one strand shown
T5 sequence: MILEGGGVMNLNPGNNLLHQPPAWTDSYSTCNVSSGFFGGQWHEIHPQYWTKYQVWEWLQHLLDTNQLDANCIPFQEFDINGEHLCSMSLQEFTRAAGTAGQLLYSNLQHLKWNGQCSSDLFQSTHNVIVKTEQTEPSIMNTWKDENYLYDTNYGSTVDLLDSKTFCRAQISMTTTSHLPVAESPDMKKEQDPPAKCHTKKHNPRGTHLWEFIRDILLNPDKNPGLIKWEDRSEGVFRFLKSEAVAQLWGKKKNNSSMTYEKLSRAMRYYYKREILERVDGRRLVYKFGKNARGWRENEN
Method in brief: as §1

SPI1 = SPI1 (Homo sapiens, UniProt P17947 1-270); conditions: protein: recombinant; tags: N-terminal GST; dsDNA, one strand shown
Method in brief: as §1

SPIB = SPIB (Homo sapiens, UniProt Q01892 1-262); conditions: protein: recombinant; tags: N-terminal GST; dsDNA, one strand shown
Chain of SPIB (Q01892 whole entry): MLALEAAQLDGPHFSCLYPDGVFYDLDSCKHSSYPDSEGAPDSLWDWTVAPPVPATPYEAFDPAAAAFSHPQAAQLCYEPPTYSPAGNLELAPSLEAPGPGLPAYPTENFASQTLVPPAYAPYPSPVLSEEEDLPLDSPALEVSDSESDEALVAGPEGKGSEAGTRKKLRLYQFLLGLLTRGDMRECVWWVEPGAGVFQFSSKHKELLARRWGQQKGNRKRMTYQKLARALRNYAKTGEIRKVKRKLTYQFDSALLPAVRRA
Method in brief: as §1

ELK3 = target: T6, ELK3 (Homo sapiens, UniProt P41970 1-407); conditions: protein: recombinant; tags: N-terminal GST; dsDNA, one strand shown
T6 sequence: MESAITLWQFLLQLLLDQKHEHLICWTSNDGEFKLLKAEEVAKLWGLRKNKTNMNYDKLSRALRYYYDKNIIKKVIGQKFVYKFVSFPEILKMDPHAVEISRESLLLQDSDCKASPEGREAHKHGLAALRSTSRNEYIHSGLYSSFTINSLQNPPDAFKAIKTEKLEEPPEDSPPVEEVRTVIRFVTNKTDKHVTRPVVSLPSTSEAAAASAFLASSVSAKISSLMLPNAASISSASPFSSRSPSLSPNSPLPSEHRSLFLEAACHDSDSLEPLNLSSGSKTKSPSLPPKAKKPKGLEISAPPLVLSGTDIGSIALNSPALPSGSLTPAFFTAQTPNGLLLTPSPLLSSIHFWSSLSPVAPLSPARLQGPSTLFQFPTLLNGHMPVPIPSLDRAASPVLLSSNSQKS
Method in brief: as §1

FEV = target: T7, FEV (Homo sapiens, UniProt Q99581 1-238); conditions: protein: recombinant; tags: N-terminal GST; dsDNA, one strand shown
T7 sequence: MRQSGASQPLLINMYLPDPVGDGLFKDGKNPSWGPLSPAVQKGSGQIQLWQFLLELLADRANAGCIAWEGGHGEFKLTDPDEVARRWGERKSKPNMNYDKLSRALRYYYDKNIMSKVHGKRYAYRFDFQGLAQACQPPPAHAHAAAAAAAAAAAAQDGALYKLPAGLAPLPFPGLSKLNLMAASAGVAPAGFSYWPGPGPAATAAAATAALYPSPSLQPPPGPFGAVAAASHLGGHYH
Method in brief: as §1

ETV5 = ETV5 (Homo sapiens, UniProt P41161 1-510); conditions: protein: recombinant; tags: N-terminal GST; dsDNA, one strand shown
Chain of ETV5 (P41161 whole entry): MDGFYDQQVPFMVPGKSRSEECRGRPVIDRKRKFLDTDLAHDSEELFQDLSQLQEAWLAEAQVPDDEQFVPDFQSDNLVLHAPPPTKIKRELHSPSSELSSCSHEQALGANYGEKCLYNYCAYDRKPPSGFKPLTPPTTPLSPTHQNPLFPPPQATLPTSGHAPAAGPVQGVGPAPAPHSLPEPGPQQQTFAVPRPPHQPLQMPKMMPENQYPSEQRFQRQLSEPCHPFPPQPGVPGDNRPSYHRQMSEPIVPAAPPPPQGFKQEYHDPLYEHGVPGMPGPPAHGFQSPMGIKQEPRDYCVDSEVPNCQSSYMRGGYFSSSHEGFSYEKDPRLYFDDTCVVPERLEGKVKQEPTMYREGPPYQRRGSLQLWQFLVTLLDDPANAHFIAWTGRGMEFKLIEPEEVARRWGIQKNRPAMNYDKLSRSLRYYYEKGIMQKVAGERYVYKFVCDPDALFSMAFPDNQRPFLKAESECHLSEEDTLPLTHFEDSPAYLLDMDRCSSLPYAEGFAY
Method in brief: as §1

HSF1 = HSF1 (Homo sapiens, UniProt Q00613 1-529); conditions: protein: recombinant; tags: N-terminal GST; chain copies: 3; dsDNA, one strand shown
Chain of HSF1 (Q00613 whole entry): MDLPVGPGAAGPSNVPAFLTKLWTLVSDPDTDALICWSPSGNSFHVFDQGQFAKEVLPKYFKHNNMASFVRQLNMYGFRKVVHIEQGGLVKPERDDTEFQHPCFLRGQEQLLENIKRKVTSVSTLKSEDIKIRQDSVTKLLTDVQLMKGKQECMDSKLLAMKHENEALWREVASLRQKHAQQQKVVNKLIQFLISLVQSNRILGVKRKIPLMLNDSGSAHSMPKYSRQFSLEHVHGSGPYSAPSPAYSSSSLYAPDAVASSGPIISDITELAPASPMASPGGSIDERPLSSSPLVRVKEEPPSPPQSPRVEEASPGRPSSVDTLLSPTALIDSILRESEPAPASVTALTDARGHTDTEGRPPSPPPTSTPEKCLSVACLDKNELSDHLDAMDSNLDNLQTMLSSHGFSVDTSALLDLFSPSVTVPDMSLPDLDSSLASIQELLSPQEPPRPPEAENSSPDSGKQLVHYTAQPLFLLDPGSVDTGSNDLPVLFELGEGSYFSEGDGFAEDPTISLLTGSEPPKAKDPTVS
Method in brief: as §1

SPIC = target: T8, SPIC (Homo sapiens, UniProt Q8N5J4 1-248); conditions: protein: recombinant; tags: N-terminal GST; dsDNA, one strand shown
T8 sequence: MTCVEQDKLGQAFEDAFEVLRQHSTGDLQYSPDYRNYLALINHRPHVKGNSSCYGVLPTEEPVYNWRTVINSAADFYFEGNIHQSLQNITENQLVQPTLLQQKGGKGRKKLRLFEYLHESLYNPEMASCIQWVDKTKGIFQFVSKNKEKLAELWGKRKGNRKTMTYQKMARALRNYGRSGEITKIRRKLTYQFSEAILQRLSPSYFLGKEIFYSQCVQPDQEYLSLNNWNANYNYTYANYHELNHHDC
Method in brief: as §1

ELF4 = ELF4 (Homo sapiens, UniProt Q99607 1-663); conditions: protein: recombinant; tags: N-terminal GST; dsDNA, one strand shown
Chain of ELF4 (Q99607 whole entry): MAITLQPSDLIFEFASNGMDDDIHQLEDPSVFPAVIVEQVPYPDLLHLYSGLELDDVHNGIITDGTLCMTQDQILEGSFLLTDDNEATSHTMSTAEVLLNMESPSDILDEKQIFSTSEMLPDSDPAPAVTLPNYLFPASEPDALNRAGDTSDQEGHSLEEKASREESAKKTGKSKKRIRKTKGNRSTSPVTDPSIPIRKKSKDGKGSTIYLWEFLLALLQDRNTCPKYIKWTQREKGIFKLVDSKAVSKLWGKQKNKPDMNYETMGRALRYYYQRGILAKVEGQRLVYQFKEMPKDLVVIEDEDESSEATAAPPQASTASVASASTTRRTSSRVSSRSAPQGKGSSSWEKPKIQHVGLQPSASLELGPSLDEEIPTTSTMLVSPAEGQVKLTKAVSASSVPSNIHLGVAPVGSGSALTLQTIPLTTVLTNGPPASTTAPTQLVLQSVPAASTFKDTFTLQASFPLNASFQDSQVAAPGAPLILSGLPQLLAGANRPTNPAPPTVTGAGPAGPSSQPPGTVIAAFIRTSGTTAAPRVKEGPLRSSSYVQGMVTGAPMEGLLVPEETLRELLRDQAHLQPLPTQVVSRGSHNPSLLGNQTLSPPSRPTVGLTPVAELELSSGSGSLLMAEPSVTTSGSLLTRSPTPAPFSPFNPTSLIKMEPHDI
Method in brief: as §1

ELK4 = target: T9, ELK4 (Homo sapiens, UniProt P28324-2 1-405); conditions: protein: recombinant; tags: N-terminal GST; dsDNA, one strand shown
T9 sequence: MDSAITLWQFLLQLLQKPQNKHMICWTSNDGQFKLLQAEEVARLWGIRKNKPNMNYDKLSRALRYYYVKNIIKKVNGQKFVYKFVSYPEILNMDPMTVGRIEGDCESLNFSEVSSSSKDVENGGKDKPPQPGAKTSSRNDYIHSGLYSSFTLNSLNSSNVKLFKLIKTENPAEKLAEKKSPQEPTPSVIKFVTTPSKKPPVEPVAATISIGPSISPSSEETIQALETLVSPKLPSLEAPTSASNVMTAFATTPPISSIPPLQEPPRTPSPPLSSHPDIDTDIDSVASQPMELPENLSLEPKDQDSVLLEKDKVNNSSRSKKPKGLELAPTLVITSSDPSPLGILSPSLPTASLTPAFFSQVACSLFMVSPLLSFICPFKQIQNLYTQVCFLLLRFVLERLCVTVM
Method in brief: as §1

ETV2 = target: T10, ETV2 (Homo sapiens, UniProt O00321 1-342); conditions: protein: recombinant; tags: N-terminal GST; dsDNA, one strand shown
T10 sequence: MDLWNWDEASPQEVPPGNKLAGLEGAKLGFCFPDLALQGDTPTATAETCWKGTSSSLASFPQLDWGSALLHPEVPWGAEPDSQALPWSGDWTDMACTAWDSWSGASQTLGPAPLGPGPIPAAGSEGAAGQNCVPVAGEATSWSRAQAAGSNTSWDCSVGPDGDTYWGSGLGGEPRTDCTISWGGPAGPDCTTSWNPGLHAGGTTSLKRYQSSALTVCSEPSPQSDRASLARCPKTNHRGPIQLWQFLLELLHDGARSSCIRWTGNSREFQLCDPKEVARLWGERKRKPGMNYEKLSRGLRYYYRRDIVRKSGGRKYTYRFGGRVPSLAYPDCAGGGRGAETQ
Method in brief: as §1

ELF3 = target: T11, ELF3 (Homo sapiens, UniProt P78545 1-371); conditions: protein: recombinant; tags: N-terminal GST; dsDNA, one strand shown
T11 sequence: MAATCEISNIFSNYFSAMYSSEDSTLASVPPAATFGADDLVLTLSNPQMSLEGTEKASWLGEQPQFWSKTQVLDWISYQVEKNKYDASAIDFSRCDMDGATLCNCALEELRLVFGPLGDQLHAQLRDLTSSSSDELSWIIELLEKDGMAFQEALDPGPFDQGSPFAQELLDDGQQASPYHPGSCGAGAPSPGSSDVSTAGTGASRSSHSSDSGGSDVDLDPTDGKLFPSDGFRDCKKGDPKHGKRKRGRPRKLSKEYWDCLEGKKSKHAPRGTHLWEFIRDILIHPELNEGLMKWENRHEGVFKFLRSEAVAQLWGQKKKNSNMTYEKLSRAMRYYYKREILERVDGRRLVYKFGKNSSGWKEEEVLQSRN
Method in brief: as §1

CRX = CRX (Homo sapiens, UniProt O43186 1-299); conditions: protein: recombinant; tags: N-terminal GST; dsDNA, one strand shown
Chain of CRX (O43186 whole entry): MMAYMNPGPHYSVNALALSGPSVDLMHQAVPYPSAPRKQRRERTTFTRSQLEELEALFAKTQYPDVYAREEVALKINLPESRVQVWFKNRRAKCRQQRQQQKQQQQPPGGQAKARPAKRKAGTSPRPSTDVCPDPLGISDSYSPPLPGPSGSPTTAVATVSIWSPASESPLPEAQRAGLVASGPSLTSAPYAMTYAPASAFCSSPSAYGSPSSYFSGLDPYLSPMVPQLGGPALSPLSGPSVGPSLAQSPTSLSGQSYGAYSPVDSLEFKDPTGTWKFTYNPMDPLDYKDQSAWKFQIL
Method in brief: as §1

ETV1 = ETV1 (Homo sapiens, UniProt P50549 1-477); conditions: protein: recombinant; tags: N-terminal GST; dsDNA, one strand shown
Chain of ETV1 (P50549 whole entry): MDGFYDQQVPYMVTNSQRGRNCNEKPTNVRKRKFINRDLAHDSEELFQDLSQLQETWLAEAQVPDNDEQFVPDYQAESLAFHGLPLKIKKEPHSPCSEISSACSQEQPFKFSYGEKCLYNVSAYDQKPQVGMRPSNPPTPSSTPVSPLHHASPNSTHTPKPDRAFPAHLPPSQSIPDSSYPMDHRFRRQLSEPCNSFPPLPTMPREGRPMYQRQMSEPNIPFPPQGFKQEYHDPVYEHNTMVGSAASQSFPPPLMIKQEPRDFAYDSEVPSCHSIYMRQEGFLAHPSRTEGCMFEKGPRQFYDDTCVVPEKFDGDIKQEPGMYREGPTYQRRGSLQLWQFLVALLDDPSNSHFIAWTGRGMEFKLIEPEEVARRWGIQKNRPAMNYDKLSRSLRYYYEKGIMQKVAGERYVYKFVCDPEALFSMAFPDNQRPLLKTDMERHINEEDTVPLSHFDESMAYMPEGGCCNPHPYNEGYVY
Method in brief: as §1

ACGTTT
binding signal (FLI1): 1.21 fold enrichment (6-mer frequency, TF over GST control) | binding signal (ELK1): 1.18 fold enrichment (6-mer frequency, TF over GST control) | binding signal (GABPA): 1.18 fold enrichment (6-mer frequency, TF over GST control) | binding signal (ERG): 1.27 fold enrichment (6-mer frequency, TF over GST control) | binding signal (ELF1): 1.17 fold enrichment (6-mer frequency, TF over GST control) | binding signal (EHF): 1.16 fold enrichment (6-mer frequency, TF over GST control) | binding signal (SPI1): 1.12 fold enrichment (6-mer frequency, TF over GST control) | binding signal (SPIB): 1.35 fold enrichment (6-mer frequency, TF over GST control) | binding signal (ELK3): 1.2 fold enrichment (6-mer frequency, TF over GST control) | binding signal (FEV): 1.22 fold enrichment (6-mer frequency, TF over GST control) | binding signal (ETV5): 1.15 fold enrichment (6-mer frequency, TF over GST control) | binding signal (HSF1): 1.05 fold enrichment (6-mer frequency, TF over GST control) | binding signal (SPIC): 1.29 fold enrichment (6-mer frequency, TF over GST control) | binding signal (ELF4): 1.14 fold enrichment (6-mer frequency, TF over GST control) | binding signal (ELK4): 1.22 fold enrichment (6-mer frequency, TF over GST control) | binding signal (ETV2): 1.18 fold enrichment (6-mer frequency, TF over GST control) | binding signal (ELF3): 1.08 fold enrichment (6-mer frequency, TF over GST control) | binding signal (CRX): 1 fold enrichment (6-mer frequency, TF over GST control) | binding signal (ETV1): 1.22 fold enrichment (6-mer frequency, TF over GST control)
